# Experimental data reported in PubChem BioAssay (NCATS).
# Where “and” joins values, the source holds several entries; their conditions need not be identical. Identical values can stand only once. Records with an inconclusive call do not appear. Entries that show only a call come without a potency. Calls of active or inactive are those of the source. Unless noted, the call rests on the fitted dose curve; in most records, active means well fitted curve in the direction sought with a large enough effect; inconclusive means small, poorly fitted or top-dose-only effect, or another doubt; inactive means no such curve, though single readings can be large; an effect the other way counts as inactive or inconclusive.
# Assays:
# [1] = Counterscreen qHTS for small molecule stabilizers of the endoplasmic reticulum resident proteome: GLuc-NoTag assay (AID 1508627); further: potency means the concentration at half of the fitted maximal effect;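 on activity change, negative = inhibition: SH-SY5Y cells given compound then 100 nM thapsigargin to empty ER calcium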
# Method in brief: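 Luminescence of Gaussia luciferase secreted into the medium (coelenterazine, 0.07x final, unlysed cells) was the read-out. Human SH-SY5Y neuroblastoma cells constitutively secreting untagged GLuc received compound for 19 h, then 100 nM thapsigargin for 4 h.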
# [2] = Confirmatory qHTS for small molecule stabilizers of the endoplasmic reticulum resident proteome: Secreted ER Calcium Modulated Protein (SERCaMP) assay (AID 1508628); further: nearly all actives have a fitted effect of over 40% in size; further: potency means the concentration at half of the fitted maximal effect
# Method in brief: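 We seeded SH-SY5Y-GLuc-SERCaMP cells, added compounds (three concentrations in the primary run, eleven up to 76.6 uM in confirmation), incubated 16 h, depleted ER calcium with thapsigargin, and read luciferase 4 h later.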
# [3] = Cell Viability qHTS for small molecule stabilizers of the endoplasmic reticulum resident proteome (AID 1508629); details: cell viability counter-screen, 100 nM thapsigargin for final 4 h;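 further: human SH-SY5Y neuroblastoma cells carrying the GLuc-SERCaMP reporter; compound exposure about 46 h in total before the viability read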
# [4] = molecular target: Cytochrome P450 2D6 (Homo sapiens) (UniProt P10635); assay: Cytochrome P450 family 2 subfamily D member 6 (CYP2D6) small molecule antagonists: luciferase biochemical (cell-free) qHTS assay (AID 1645840; active means well fitted curve in the direction sought with a large enough effect in the repeat runs; an effect the other way counts as inactive or inconclusive; further: nearly all actives have a fitted effect of over 55% in size; further: potency means the concentration at half of the fitted maximal effect)
# Method in brief: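 P450-Glo luminescent screen: recombinant CYP2D6 enzyme–proluciferin substrate mix preincubated with compound 10 min at room temperature, then NADPH regeneration added for 1 h at room temperature. Detection reagent added for 20 min; luciferin light read as relative luminescence units.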
# Papain (Carica papaya) = Papain (Carica papaya) (UniProt P00784); assay: Primary qHTS assay for inhibitors of the protease papain (AID 1645873);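 further: papain turnover of Z-FR-AMC read as the AMC fluorescence gain over 10 min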
# [5] = molecular target: Catechol O-methyltransferase (Homo sapiens) (UniProt P21964); assay: Confirmatory Screen for Target Class Profiling of Small Molecule Inhibitors of Methyltransferases (AID 1745852); details: MTase-Glo luminescence, SAH detection, recombinant enzyme; measured here: COMT max response; stronger effect = lower value
# [6] = molecular target: Guanidinoacetate N-methyltransferase (Homo sapiens) (UniProt Q14353); assay: as above; details: MTase-Glo luminescence, SAH detection, recombinant enzyme; at 57.3 µM (top of the series)
# [7] = molecular target: Nicotinamide N-methyltransferase (Homo sapiens) (UniProt P40261); assay: as above; details: MTase-Glo luminescence, SAH detection, recombinant enzyme; measured here: NNMT max response; stronger effect = lower value
# [8] = Primary qHTS for small molecule stabilizers of the endoplasmic reticulum resident proteome: Secreted ER Calcium Modulated Protein (SERCaMP) assay (AID 1508630)
# Method in brief: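 GLuc-SERCaMP-expressing SH-SY5Y cells, pretreated 16 h with compound, are challenged with thapsigargin to empty ER calcium stores; after 4 h, coelenterazine is added directly to the medium and luminescence is imaged.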
# [9] = A High-Content qHTS Against Drug Library for the Identification of Small Molecules that Inhibit DYT1 Early Onset Primary Dystonia-Associated Cell Pathology (AID 1645839; calls by dose curve)
# Method in brief: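 In this high-content image screen, delE TorsinA mislocalization in inducible Flp-In 293 cells is scored as %pathology, with cell count serving as the counterscreen. Compound exposure lasts 48 h under tetracycline induction in reduced-serum medium.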
# [10] = molecular target: Cytochrome P450 2C9 (Homo sapiens) (UniProt P11712); assay: Cytochrome P450 family 2 subfamily C member 9 (CYP2C9) small molecule antagonists: luciferase biochemical (cell-free) qHTS assay (AID 1645842; active means well fitted curve in the direction sought with a large enough effect in the repeat runs; an effect the other way counts as inactive or inconclusive; further: nearly all actives have a fitted effect of over 55% in size; further: potency means the concentration at half of the fitted maximal effect)
# Method in brief: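 Luminescence, after 20 min with luciferin detection reagent, reflected CYP2C9 turnover during a 1 h NADPH-driven reaction at 37C. Enzyme-substrate mix contained 0.4% bovine serum albumin and was preincubated with compound 10 min at room temperature.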
# [11] = Primary qHTS for inhibitors of nuclear receptor binding SET domain protein 2 (NSD2) in an isogenic RCH-ACV NSD2 p.E1099K mutant (9B) (AID 1645876); further: nearly all actives have a fitted effect of over 70% in size; further: potency means the concentration at half of the fitted maximal effect
# [12] = Primary qHTS for inhibitors of nuclear receptor binding SET domain protein 2 (NSD2) in an RCH-ACV wild type WT cells (2C) (AID 1645877); further: nearly all actives have a fitted effect of over 70% in size; further: potency means the concentration at half of the fitted maximal effect
# [13] = molecular target: Rap guanine nucleotide exchange factor 3 (Homo sapiens) (UniProt O95398); assay: Confirmatory qHTS for antagonist of cAMP-regulated guanine nucleotide exchange factor 3 (EPAC1) (AID 1645880); further: nearly all actives have a fitted effect of over 55% in size
# Method in brief: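 Nucleotide exchange uses 100 nM EPAC1, 250 nM RAP1B-BODIPY-GDP and 50 uM GDP, with compounds in a concentration-titration series. After 5 min at room temperature, fluorescence (480 nm ex/540 nm em) is read every 5 min for 30 min. Data are normalized to control ATA and DMSO.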
# [14] = molecular target: Rap guanine nucleotide exchange factor 3 (Homo sapiens) (UniProt O95398); assay: Confirmatory qHTS for agonist of cAMP-regulated guanine nucleotide exchange factor 3 (EPAC1) (AID 1645881);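 further: EPAC1 catalysed release of BODIPY-GDP from Rap1B seen as fluorescence loss; nearly all actives have a fitted effect of over 75% in size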
# [15] = molecular target: Rap guanine nucleotide exchange factor 4 (Homo sapiens) (UniProt Q8WZA2); assay: Confirmatory qHTS for agonist of cAMP-regulated guanine nucleotide exchange factor 4 (EPAC2) (AID 1645884);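 further: nucleotide exchange releases bodipy-GDP from Rap1 and this lowers its fluorescence; nearly all actives have a fitted effect of over 65% in size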
# [16] = molecular target: Rap guanine nucleotide exchange factor 4 (Homo sapiens) (UniProt Q8WZA2); assay: Confirmatory qHTS for antagonist of cAMP-regulated guanine nucleotide exchange factor 4 (EPAC2) (AID 1645885); further: potency means the concentration at half of the fitted maximal effect; nearly all actives have a fitted effect of over 25% in size
# Chain of Rap guanine nucleotide exchange factor 4 (Homo sapiens) (Q8WZA2 whole entry, looked up): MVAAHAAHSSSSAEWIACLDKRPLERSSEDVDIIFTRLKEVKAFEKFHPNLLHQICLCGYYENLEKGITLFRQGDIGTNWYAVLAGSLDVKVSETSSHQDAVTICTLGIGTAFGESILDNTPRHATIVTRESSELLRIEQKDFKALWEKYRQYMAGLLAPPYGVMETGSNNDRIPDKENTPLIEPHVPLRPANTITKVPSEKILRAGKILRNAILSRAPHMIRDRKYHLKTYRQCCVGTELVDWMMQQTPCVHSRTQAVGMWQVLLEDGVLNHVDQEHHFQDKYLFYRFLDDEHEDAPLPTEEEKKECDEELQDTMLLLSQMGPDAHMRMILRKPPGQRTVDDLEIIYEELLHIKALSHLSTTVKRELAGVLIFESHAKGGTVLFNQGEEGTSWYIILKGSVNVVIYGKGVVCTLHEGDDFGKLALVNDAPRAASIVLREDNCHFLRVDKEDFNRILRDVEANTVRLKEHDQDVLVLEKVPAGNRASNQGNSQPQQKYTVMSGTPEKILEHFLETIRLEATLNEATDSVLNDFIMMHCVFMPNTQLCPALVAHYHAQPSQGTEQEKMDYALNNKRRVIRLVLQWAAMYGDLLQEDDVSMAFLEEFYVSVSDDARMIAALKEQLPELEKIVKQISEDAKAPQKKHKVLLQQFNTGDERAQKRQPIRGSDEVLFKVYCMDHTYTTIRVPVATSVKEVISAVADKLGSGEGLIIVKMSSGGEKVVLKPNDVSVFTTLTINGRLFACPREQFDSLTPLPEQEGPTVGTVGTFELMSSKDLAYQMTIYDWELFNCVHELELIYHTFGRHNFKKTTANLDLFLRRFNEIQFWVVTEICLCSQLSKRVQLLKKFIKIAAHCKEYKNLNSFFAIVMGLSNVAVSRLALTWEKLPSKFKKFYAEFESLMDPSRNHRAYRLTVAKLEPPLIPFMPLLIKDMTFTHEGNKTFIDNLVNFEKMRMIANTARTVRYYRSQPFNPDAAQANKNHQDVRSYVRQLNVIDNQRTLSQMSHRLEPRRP
# Chain of Rap guanine nucleotide exchange factor 3 (Homo sapiens) (O95398 whole entry, looked up): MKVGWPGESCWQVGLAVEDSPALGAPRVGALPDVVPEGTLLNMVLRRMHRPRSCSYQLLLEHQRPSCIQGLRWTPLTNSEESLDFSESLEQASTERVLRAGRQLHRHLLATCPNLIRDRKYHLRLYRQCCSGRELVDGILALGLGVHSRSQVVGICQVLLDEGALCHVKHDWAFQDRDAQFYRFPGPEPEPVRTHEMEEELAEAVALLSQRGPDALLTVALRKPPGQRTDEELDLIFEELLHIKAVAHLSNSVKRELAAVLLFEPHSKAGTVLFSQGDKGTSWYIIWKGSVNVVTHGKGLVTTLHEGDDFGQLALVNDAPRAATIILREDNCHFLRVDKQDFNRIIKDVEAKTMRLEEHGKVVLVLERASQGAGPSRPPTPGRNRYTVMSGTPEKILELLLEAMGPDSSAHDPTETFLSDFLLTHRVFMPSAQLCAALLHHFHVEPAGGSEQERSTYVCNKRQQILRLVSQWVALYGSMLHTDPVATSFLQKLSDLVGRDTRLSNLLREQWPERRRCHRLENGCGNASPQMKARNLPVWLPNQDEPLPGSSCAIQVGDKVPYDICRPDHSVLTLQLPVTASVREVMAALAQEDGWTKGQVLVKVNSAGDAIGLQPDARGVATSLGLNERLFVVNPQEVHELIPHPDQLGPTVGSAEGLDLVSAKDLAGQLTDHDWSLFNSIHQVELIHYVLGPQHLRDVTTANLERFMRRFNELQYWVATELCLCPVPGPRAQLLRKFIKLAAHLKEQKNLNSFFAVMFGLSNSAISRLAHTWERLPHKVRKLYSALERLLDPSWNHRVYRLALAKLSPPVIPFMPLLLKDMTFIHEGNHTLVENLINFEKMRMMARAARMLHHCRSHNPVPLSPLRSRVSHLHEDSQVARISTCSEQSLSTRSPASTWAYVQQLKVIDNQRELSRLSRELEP
# Chain of Cytochrome P450 2D6 (Homo sapiens) (P10635 whole entry, looked up): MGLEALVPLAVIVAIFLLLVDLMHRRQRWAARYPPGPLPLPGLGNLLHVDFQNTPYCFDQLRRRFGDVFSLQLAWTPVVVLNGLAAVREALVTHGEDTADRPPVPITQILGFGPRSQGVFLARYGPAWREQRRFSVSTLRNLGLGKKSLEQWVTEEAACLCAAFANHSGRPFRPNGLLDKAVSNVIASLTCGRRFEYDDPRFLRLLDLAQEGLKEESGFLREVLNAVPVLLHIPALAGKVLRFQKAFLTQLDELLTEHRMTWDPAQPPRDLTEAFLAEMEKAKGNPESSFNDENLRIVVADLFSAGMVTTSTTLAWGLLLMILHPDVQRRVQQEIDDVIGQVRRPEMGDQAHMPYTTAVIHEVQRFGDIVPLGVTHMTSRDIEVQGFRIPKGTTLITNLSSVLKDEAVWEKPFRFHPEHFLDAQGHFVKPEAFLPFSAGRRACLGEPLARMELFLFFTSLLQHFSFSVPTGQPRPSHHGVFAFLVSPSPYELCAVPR
# Chain of Papain (Carica papaya) (P00784 whole entry, looked up): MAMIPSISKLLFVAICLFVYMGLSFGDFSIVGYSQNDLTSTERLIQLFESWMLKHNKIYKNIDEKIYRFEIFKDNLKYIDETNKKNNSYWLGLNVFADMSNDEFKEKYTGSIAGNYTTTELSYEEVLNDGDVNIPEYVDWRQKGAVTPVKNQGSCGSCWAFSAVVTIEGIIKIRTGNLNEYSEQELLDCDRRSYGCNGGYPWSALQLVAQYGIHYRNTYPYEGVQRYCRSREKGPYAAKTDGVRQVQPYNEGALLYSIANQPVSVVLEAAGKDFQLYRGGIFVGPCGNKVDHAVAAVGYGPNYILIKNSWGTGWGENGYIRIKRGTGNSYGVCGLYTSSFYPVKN
# Chain of Cytochrome P450 2C9 (Homo sapiens) (P11712 whole entry, looked up): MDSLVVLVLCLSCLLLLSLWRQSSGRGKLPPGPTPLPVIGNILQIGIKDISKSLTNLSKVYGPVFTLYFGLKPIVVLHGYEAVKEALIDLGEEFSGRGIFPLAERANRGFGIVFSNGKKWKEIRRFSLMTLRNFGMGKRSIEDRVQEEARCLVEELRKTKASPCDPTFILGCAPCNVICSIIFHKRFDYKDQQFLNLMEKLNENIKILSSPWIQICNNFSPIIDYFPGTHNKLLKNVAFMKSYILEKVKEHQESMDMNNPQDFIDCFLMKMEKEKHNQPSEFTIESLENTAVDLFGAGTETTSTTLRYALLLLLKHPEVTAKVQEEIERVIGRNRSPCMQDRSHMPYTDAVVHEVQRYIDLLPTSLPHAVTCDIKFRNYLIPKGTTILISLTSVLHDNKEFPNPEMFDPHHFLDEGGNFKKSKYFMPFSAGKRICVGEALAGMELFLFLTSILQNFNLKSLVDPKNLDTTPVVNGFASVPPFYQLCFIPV
# Chain of Nicotinamide N-methyltransferase (Homo sapiens) (P40261 whole entry, looked up): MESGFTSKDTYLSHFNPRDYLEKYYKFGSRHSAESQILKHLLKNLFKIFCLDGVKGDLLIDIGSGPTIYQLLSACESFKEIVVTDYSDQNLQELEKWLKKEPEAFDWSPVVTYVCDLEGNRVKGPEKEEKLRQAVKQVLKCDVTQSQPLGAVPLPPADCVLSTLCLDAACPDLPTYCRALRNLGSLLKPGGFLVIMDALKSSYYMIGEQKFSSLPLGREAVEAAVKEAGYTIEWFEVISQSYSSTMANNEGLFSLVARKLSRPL
# Chain of Catechol O-methyltransferase (Homo sapiens) (P21964 whole entry, looked up): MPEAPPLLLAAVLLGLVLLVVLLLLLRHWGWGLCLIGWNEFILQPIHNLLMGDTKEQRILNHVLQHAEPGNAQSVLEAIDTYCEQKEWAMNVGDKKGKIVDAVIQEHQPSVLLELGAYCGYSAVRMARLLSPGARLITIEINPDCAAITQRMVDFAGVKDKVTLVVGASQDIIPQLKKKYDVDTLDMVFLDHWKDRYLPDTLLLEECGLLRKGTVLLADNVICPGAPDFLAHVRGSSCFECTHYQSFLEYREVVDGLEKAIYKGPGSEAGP
smiles,measurement,setting,value
CCc1cccc(N(C)C(N)=Nc2cccc3ccccc23)c1,Potency,[1],39.8 µM (active)
same,Potency,[2],15.8 µM (active)
same,max response,[3],-28.6% (inactive)
same,Potency,[4],0.11 µM (active)
same,Potency,Papain (Carica papaya),inactive
same,activity,[5],-0.0494%
same,"activity change, negative = inhibition",[6],4.76%
same,activity,[7],-4.43%
CC1=NS(=O)(=O)c2cc(Cl)ccc2N1,Potency,[8],inactive
same,Potency,[9],inactive
same,Potency,[4],inactive
same,Potency,[10],inactive
same,Potency,Papain (Carica papaya),inactive
same,Potency,[11],inactive
same,Potency,[12],inactive
CCCOc1ccccc1-c1nc2n[nH]nc2c(=O)[nH]1,Potency,[8],inactive
same,Potency,[9],inactive
same,Potency,[4],inactive
same,Potency,[10],inactive
same,Potency,Papain (Carica papaya),inactive
O=C(O)CN(CCN(CC(=O)O)CC(=O)O)CCN(CC(=O)O)CC(=O)O,Potency,[1],inactive
same,Potency,[2],inactive
same,max response,[3],25% (inactive)
same,Potency,[8],inactive
same,Potency,[9],inactive
same,Potency,[4],inactive
same,Potency,[10],inactive
same,Potency,Papain (Carica papaya),inactive
same,Potency,[11],inactive
OCCN1CCN(CCCN2c3ccccc3C=Cc3ccccc32)CC1,Potency,[1],inactive
same,max response,[3],-5.61% (inactive)
same,Potency,[4],13.8 µM (active)
same,Potency,[10],inactive
CCOC(=O)c1cnc2c(cnn2CC)c1NN=C(C)C,Potency,[1],inactive
same,max response,[3],4.21% (inactive)
same,Potency,[8],inactive
same,Potency,[9],inactive
same,Potency,[4],inactive
same,Potency,[12],inactive
O=C1CC2(CCCC2)CC(=O)N1CCCCN1CCN(c2ncccn2)CC1,Potency,[8],inactive
same,Potency,[9],inactive
same,Potency,[4],17.4 µM (active) and 13.5 µM (active)
same,Potency,[10],inactive
same,Potency,Papain (Carica papaya),inactive
same,Potency,[11],inactive
same,Potency,[12],inactive
NC(=O)N1c2ccccc2C=Cc2ccccc21,Potency,[8],inactive
same,Potency,[9],inactive
same,Potency,[4],inactive
same,Potency,[10],inactive
same,Potency,Papain (Carica papaya),inactive
same,Potency,[11],inactive
same,Potency,[12],inactive
O=C(O)CN(CCOCCOCCN(CC(=O)O)CC(=O)O)CC(=O)O,Potency,[8],inactive
same,"% pathology change, negative = correction",[9],13.7% [at 0.369 µM] (inactive)
same,"activity change, negative = inhibition",[4],2.42% [at 0.91 µM] (inactive)
same,"activity change, negative = inhibition",[10],9.82% [at 0.91 µM] (inactive)
same,Potency,Papain (Carica papaya),inactive
same,"activity change, negative = viability loss",[11],5.34% [at 0.588 µM] (inactive)
same,"activity change, negative = cell killing",[12],-1.31% [at 0.588 µM] (inactive)
C[C@]12C=CC(=O)C=C1CC[C@H]1[C@@H]3C[C@@H](O)[C@](O)(C(=O)CO)[C@@]3(C)C[C@H](O)[C@@]12F,Potency,[8],inactive
same,Potency,[9],inactive
same,Potency,[4],inactive
same,Potency,[10],inactive
same,Potency,Papain (Carica papaya),inactive
same,Potency,[11],inactive
same,Potency,[12],1.68 µM (active)
NC1=NCC2c3ccccc3Cc3ccccc3N12 (configuration not stated),Potency,[8],inactive
same,Potency,[9],inactive
same,Potency,[4],1.55 µM (active)
same,Potency,[10],inactive
same,Potency,Papain (Carica papaya),inactive
same,activity,[5],-1.67%
same,"activity change, negative = inhibition",[6],4.05%
same,activity,[7],-14.5%
CCn1ccnc1CC1COc2ccccc2O1 (configuration not stated),Potency,[8],inactive
same,Potency,[9],inactive
same,Potency,[4],1.74 µM (active)
same,Potency,[10],inactive
same,Potency,Papain (Carica papaya),inactive
same,Potency,[11],inactive
same,Potency,[12],inactive
same,outcome,[13],inactive
same,Potency,[14],inactive
same,Potency,[15],inactive
same,Potency,[16],11.1 µM (active)
Nc1c2c(nc3ccccc13)CCCC2O (configuration not stated),Potency,[8],inactive
same,Potency,[9],inactive
same,Potency,[4],15.5 µM (active)
same,Potency,Papain (Carica papaya),inactive
same,Potency,[11],inactive
same,Potency,[12],inactive
Cc1ccc(=O)n(-c2ccccc2)c1,Potency,[8],inactive
same,Potency,[9],inactive
same,Potency,[4],inactive
same,Potency,[10],inactive
same,Potency,Papain (Carica papaya),inactive
same,Potency,[11],inactive
same,Potency,[12],inactive
O=C(O)CCCCCCCC(=O)O,Potency,[8],inactive
same,Potency,[9],inactive
same,Potency,[4],inactive
same,Potency,[10],inactive
same,Potency,Papain (Carica papaya),inactive
same,Potency,[11],inactive
same,Potency,[12],inactive
CN1CCN(CC(=O)N2c3ccccc3C(=O)Nc3cccnc32)CC1,Potency,[8],inactive
same,"% pathology change, negative = correction",[9],18.1% [at 4.63 µM] (inactive)
same,"activity change, negative = inhibition",[4],3.24% [at 4.83 µM] (inactive)
same,Potency,Papain (Carica papaya),inactive
CN(C)C(=O)Oc1ccc[n+](C)c1,Potency,[8],inactive
same,Potency,[9],inactive
same,Potency,[4],inactive
same,Potency,[10],inactive
same,Potency,Papain (Carica papaya),inactive
same,Potency,[11],inactive
same,Potency,[12],inactive
C[C@H](CS)C(=O)N1CCC[C@H]1C(=O)O,Potency,[8],inactive
same,Potency,[9],inactive
same,Potency,[4],inactive
same,Potency,[10],inactive
same,Potency,[11],inactive
same,Potency,[12],inactive
CCCN(CCC)C(=O)C(CCC(=O)O)NC(=O)c1ccccc1 (configuration not stated),Potency,[8],inactive
same,Potency,[9],inactive
same,Potency,[4],inactive
same,Potency,[10],inactive
same,Potency,Papain (Carica papaya),inactive
same,Potency,[11],inactive
same,Potency,[12],inactive
CCn1cc(C(=O)O)c(=O)c2cc3c(cc21)OCO3,Potency,[8],inactive
same,Potency,[9],inactive
same,Potency,[4],inactive
same,Potency,[10],inactive
same,Potency,[11],inactive
same,Potency,[12],inactive
NC(=O)c1cn(Cc2c(F)cccc2F)nn1,Potency,[8],inactive
same,Potency,[9],inactive
same,Potency,[4],inactive
same,Potency,[10],inactive
same,Potency,Papain (Carica papaya),inactive
same,Potency,[11],inactive
same,Potency,[12],inactive
O=c1[nH]c(=O)n([C@H]2C[C@H](O)[C@@H](CO)O2)cc1Br,Potency,[8],inactive
same,Potency,[9],inactive
same,Potency,[4],inactive
same,Potency,[10],inactive
same,Potency,Papain (Carica papaya),inactive
same,Potency,[11],0.841 µM (active)
same,Potency,[12],0.75 µM (active)
CCO/C([O-])=N/c1c[n+](N2CCOCC2)no1,Potency,[8],inactive
same,Potency,[9],inactive
same,Potency,[4],inactive
same,Potency,Papain (Carica papaya),inactive
same,Potency,[11],inactive
same,Potency,[12],inactive
CCCCOCCOCCOCc1cc2c(cc1CCC)OCO2,Potency,[8],inactive
same,Potency,[9],inactive
same,Potency,[4],1.56 µM (active) and 1.74 µM (active)
same,Potency,[10],340 nM (active) and 123 nM (active)
same,Potency,[11],inactive
same,Potency,[12],inactive
same,outcome,[13],inactive
same,Potency,[14],inactive
same,Potency,[15],inactive
Cc1nc2ccccn2c(=O)c1CCN1CCC(C(=O)c2ccc(F)cc2)CC1,Potency,[8],inactive
same,Potency,[9],inactive
same,Potency,[4],2.19 µM (active)
same,Potency,[10],inactive
same,Potency,[11],inactive
C[N+](C)(C)CCCCCCCCCC[N+](C)(C)C,Potency,[8],inactive
same,Potency,[9],inactive
same,Potency,[4],inactive
same,Potency,[10],inactive
same,Potency,Papain (Carica papaya),inactive
same,Potency,[11],inactive
same,Potency,[12],inactive
